# Data published in PubChem BioAssay (Tox21).
# Inconclusive results are not listed. Where a call stands in place of a potency, no number is given. A number with no mark means an inactive call. Active and inactive are the calls of the source. Calls come from the whole dose curve; as a rule, active = well fitted inhibition curve with a large enough effect in the repeat runs; inconclusive = weak or mixed curves; inactive = no such curve, though single readings can be large or run the other way.
# Target: Cytochrome P450 1A2 (Homo sapiens) (UniProt P05177)
# Sequence (P05177 whole entry, looked up): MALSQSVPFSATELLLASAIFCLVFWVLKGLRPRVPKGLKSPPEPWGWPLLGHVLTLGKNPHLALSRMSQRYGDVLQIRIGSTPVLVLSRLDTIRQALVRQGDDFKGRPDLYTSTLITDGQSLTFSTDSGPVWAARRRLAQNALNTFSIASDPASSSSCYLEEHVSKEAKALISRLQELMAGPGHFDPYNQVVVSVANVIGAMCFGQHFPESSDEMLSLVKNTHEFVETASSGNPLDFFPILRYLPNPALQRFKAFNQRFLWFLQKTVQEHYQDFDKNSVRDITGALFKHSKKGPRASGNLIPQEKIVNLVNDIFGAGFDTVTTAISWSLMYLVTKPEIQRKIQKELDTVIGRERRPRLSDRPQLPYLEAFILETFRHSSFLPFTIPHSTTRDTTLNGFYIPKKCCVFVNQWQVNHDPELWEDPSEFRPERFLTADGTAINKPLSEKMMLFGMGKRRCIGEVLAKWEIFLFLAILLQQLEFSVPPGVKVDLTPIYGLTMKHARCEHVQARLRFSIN
# Assay: Cytochrome P450 Family 1 Subfamily A Member 2 (CYP1A2) small molecule antagonists: luciferase reporter qHTS assay (AID 1671199); note: nearly all actives have a fitted effect of over 50% in size
# Conditions: P450-Glo CYP1A2 enzyme, luciferin luminescence, 1 h; series mostly up to 115 µM
# Source text: National Center for Advancing Translational Sciences [NCATS]
# U.S. Environmental Protection Agency [EPA]
# National Institutes of Environmental Health Sciences [NIEHS]
# National Toxicology Program [NTP]
# U.S. Food and Drug Administration [FDA]
# Cytochrome P450 (CYP) enzymes are membrane-bound hemeproteins that play a key role in metabolism of drugs and xenobiotics. Evaluation of the effect of chemicals on CYP isozymes is useful to minimize the adverse drug reactions and toxicities in drug development process. Tox21 chemicals were tested for their effect on CYP enzyme activities by using P450-Glo (TM) screening systems (Promega Corporation, Madison, WI). These systems provide a luminescent method containing proluciferin substrates and are converted to luciferin products by CYP isozymes. The luciferin products formed are detected with a luciferin detection reagent, and the amount of light produced is proportional to CYP activity. P450-Glo (TM) CYP1A2 screening system (Catalog. No. V9770) was used to detect the compounds that interfere in CYP1A2 activity. The positive control compound used for CYP1A2 assay is furafylline (Sigma-Aldrich, St. Louis, MO).
# Tox21 Assay Protocol Summary:
# Two ul of enzyme-substrate mix was dispensed into medium binding white/solid 1536-well plates (Greiner Bio-One North America Inc., Monroe, NC) using a BioRaptr Flying Reagent Dispenser (FRD, Beckman Coulter, Brea, CA). Compounds dissolved in DMSO and positive control (furafyllline) were transferred to the assay plates at 23 nl using a Pintool station (Wako, San Diego, CA). The assay plates were incubated at room temperature for 10 min. Then 2 ul of NADPH regeneration solution was added to each well of the assay plates using an FRD and incubated at room temperature for 1 h. The reaction was stopped by adding 4 ul of detection reagent using an FRD and after 20 min incubation at room temperature the luminescence signal was measured using a ViewLux plate reader (Perkin Elmer, Shelton, CT). Data were expressed as relative luminescence units.
# Potency is the fitted concentration of half-maximal effect.
SMILES,Potency,"activity change, negative = inhibition"
Clc1ccnc(Cl)n1,inactive,
Cc1cc(C(C)(C)C)c(O)c(C)c1Cn1c(=O)n(Cc2c(C)cc(C(C)(C)C)c(O)c2C)c(=O)n(Cc2c(C)cc(C(C)(C)C)c(O)c2C)c1=O,31.7 µM (active),
O=C1CCc2cc(OCCCCc3nnnn3C3CCCCC3)ccc2N1,inactive,
CCN(CC)C(=O)c1cc(S(=O)(=O)Cc2ccccc2)c(N2CCC(c3ccccc3)CC2)cc1N(CC)CCN(C)C,inactive,
S=c1nccc[nH]1,35.6 µM (active),
CC(N=C(NC#N)Nc1ccncc1)C(C)(C)C (stereo not given),inactive,
CCCCCC(C)OC(=O)COc1ccc(Cl)c2cccnc12 (stereo not given),5.03 µM (active),
O=S(=O)(O)c1ccccc1/C=C/c1ccc(-c2ccc(/C=C/c3ccccc3S(=O)(=O)O)cc2)cc1,inactive,
O=C(O)Cc1ccc2c(c1)C(=O)c1ccccc1CO2,inactive,
CCCCCC/C=C\CCCCCCCC(=O)O,inactive,
CCCCCCCCCCCCCC[N+](C)(C)C,inactive,
COC1=C(OC)C(=O)C(CCCCCCCCCCO)=C(C)C1=O,15.5 µM (active),
CCCC1CCC(=O)CC1,inactive,
CCCCCCCC/C=C\CCCCCCCCN,12.9 µM (active),
CC[N+](CC)(CC)CCOc1ccc(/C=C/c2ccccc2)cc1,inactive,
Nc1ccc(C(=O)O)c(O)c1,inactive,
C#Cc1ccc(-c2ccccc2F)cc1,0.911 µM (active),
COC(=O)C1=C(C)NC(C)=C(C(=O)OCCN2CCN(C(c3ccccc3)c3ccccc3)CC2)C1c1cccc([N+](=O)[O-])c1 (stereo not given),inactive,
Cc1cccc2cccnc12,44.5 µM (active),
OC/C=C/CO,inactive,

SMILES,Potency,"activity change, negative = inhibition"
Cc1cc(=O)oc2cc(O)cc(O)c12,25.3 µM (active),
Cc1cc(-n2nc3ccc(Cl)cc3n2)c(O)c(C(C)(C)C)c1,inactive,
CC(CO)Oc1ccccc1 (stereo not given),inactive,
COc1ccc(-c2coc3cc(O)ccc3c2=O)cc1,12.6 µM (active),
C=C(CC)C(=O)c1ccc(OCC(=O)O)c(Cl)c1Cl,inactive,
C#C[C@]1(OC(C)=O)CC[C@H]2[C@@H]3CCC4=C/C(=N/O)CC[C@@H]4[C@H]3CC[C@@]21CC,inactive,
CN(C)Cc1ccccc1O,inactive,
CCCCCCCC,inactive,
ClCCl,inactive,
Cc1cccc(C)c1NC(=O)c1ccc(N)cc1,inactive,
c1ccsc1,inactive,
CC[C@H](C)COC(=O)/C=C/c1ccc(N=Cc2ccc(OC)cc2)cc1,5.63 µM (active),
CN(C)[C@@H](CCOc1cccc2ccccc12)c1ccccc1,7.76 µM (active),
C[C@H]1NCc2cc(-c3ccc4c(=O)c(C(=O)O)cn(C5CC5)c4c3OC(F)F)ccc21,,13.9% [at 23.6 µM]
CC(C)(C)c1ccc(C(O)CCCN2CCC(C(O)(c3ccccc3)c3ccccc3)CC2)cc1 (stereo not given),inactive,
CN1CCCCC1CCN1c2ccccc2Sc2ccc(S(C)=O)cc21 (stereo not given),inactive,
Nc1nc(N)nc(-c2cc(Cl)ccc2Cl)n1,17.4 µM (active),
Clc1nnc(Cl)c2ccccc12,11.2 µM (active),
O=C(O)c1cc(O)c2ccccc2c1O,5.64 µM (active),
C=CC(=O)OCCOC(=O)C=C,inactive,
